Test results as given in PubChem BioAssay (NCATS).
Inconclusive results are not listed. Calls of active or inactive are those of the source. Calls follow the shape of the dose curve; as a rule, active = well fitted curve in the direction sought with a large enough effect; inconclusive = small, poorly fitted or top-dose-only effect, or another doubt; inactive = no such curve, though single readings can be large; an effect the other way counts as inactive or inconclusive.

What was measured:
[1] = P-glycoprotein substrates identified in KB-8-5-11 adenocarcinoma cell line, qHTS therapeutic library screen (AID 1346987); also: nearly all actives have a fitted effect of over 65% in size; also: potency is read from the fitted curve at half-maximal effect
Method in brief: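 Human cervical adenocarcinoma KB-8-5-11 cells, selected in colchicine to over-express P-gp and assayed without it, were exposed for 72 h to titrated compounds. An ATP-based luminescent viability signal gave AC50.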

[2] = Primary qHTS for inhibitors of nuclear receptor binding SET domain protein 2 (NSD2) in an isogenic RCH-ACV NSD2 p.E1099K mutant (9B) (AID 1645876); also: nearly all actives have a fitted effect of over 70% in size; also: potency is read from the fitted curve at half-maximal effect
[3] = Primary qHTS for inhibitors of nuclear receptor binding SET domain protein 2 (NSD2) in an RCH-ACV wild type WT cells (2C) (AID 1645877); also: nearly all actives have a fitted effect of over 70% in size; also: potency is read from the fitted curve at half-maximal effect
[4] = target: Glutathione peroxidase 1 (Homo sapiens) (UniProt P07203); assay: Primary qHTS Assay for Inhibitors of Recombinant Selenoprotein Glutathione Peroxidase 1 (GPX1) (AID 1845191); also: nearly all actives have a fitted effect of over 65% in size; as to activity, negative = inhibition: % is scaled to controls: 0 for no effect and ±100 for the full control effect
Sequence of Glutathione peroxidase 1 (Homo sapiens) (P07203 whole entry, looked up): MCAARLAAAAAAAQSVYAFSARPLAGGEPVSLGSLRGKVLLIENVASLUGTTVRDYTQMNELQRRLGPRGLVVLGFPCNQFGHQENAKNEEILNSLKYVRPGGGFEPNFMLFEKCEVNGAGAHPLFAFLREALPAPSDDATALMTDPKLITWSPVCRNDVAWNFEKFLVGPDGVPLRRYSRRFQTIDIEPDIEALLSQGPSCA
Method in brief: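 GPX1 10 nM, GR 100 nM, GSH 1 mM, NADPH 0.5 mM, CHP 0.5 mM (final). 30-min cpd preincubation, RT. Ex340/Em450 read t=0, t=15 min.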

[5] = target: Phospholipid hydroperoxide glutathione peroxidase GPX4 (Homo sapiens) (UniProt P36969); assay: Primary qHTS Assay for Inhibitors of Recombinant Selenoprotein Glutathione Peroxidase 4 (GPX4) (AID 1845192); also: % is scaled to controls: 0 for no effect and ±100 for the full control effect; nearly all actives have a fitted effect of over 65% in size
Sequence of Phospholipid hydroperoxide glutathione peroxidase GPX4 (Homo sapiens) (P36969 whole entry, looked up): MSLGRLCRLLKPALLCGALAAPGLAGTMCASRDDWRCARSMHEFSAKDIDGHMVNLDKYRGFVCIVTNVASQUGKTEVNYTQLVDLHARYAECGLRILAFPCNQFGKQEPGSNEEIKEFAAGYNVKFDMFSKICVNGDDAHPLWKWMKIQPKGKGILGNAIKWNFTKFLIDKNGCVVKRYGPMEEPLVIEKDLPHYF
Method in brief: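 qHTS, GR-coupled: GPX4 200 nM + cpd 30 min RT → GSH 1 mM, NADPH 0.5 mM, GR 100 nM → CHP 0.5 mM start; fluor 340/450 at t0 and t15 min; no-enzyme wells as control.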

[6] = target: Luciferin 4-monooxygenase (Photinus pyralis) (UniProt P08659); assay: Primary firefly luciferase (FLuc) qHTS assay for identification of artifact compounds. (AID 1845220); conditions: outcome: dose series up to 54.1 µM unless noted; also: nearly all actives have a fitted effect of over 60% in size;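 as to activity change, negative = inhibition: plate controls were DMSO vehicle for no effect and no enzyme for full effect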
Method in brief: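 In this counter-screen for luciferase artifacts, test compounds met substrate (10 uM each luciferin and ATP) before 10 nM enzyme started the reaction. Light output was measured 5 min later.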

[7] = tested on: Nanoluciferase (engineered Oplophorus gracilirostris luciferase); assay: Primary Nanoluciferase (NLuc) qHTS assay for identification of artifact compounds. (AID 1845222);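 also: NLuc secreted into diluted conditioned medium of S16 cells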
Method in brief: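 Using secreted nanoluciferase in S16 culture medium (0.22 um filtered, 1:55 dilution), compounds were preincubated 15 min at RT. Signal was generated with Nano-Glo reagent (1:100) over 5 min.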

[8] = tested on: CRL-7250; assay: Cytotoxic Profiling of Annotated Libraries Using Quantitative High-Throughput Screening (AID 1296008); conditions: Five cell lines viability, CellTiter-Glo ATP luminescence, 48-72 h; max response: hits give low values; also: nearly all actives have a fitted effect of over 60% in size; also: potency is read from the fitted curve at half-maximal effect; as to max response: % is scaled to controls: 0 for no effect and ±100 for the full control effect
Method in brief: (§1)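 Compounds were pin-transferred onto cells and incubated 48 or 72 hr at 37 degree Celsius, 95% humidity. CellTiter-Glo was added, plates sat 10 min at room temperature, then ATP-coupled luminescence was imaged as the viability read-out.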

[9] = tested on: HEK293; assay: as above; conditions: Five cell lines viability, CellTiter-Glo ATP luminescence, 48-72 h; max response: hits give low values
Method in brief: as §1

[10] = tested on: HaCat; assay: as above; conditions: Five cell lines viability, CellTiter-Glo ATP luminescence, 48-72 h; max response: hits give low values
Method in brief: as §1

[11] = tested on: C33A; assay: Primary qHTS to identify gynecologic anti-cancer compounds using libraries of approved drugs and bioactive compounds (AID 1345084); conditions: Gynecologic cancer cell panel viability, ATPlite luminescence, 48 h; series mostly up to 57.5 µM; also: nearly all actives have a fitted effect of over 55% in size; also: potency is read from the fitted curve at half-maximal effect
Method in brief: (§2)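 Luminescence from the ATPlite ATP-monitoring reagent indicates viable cell number; lower signal means cytotoxicity. Cells received compound 16 h after seeding and were exposed for 48 h across five concentrations.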

[12] = tested on: Es-2; assay: as above; conditions: Gynecologic cancer cell panel viability, ATPlite luminescence, 48 h; series mostly up to 57.5 µM
Method in brief: as §2

[13] = tested on: Hek293T; assay: as above; conditions: Gynecologic cancer cell panel viability, ATPlite luminescence, 48 h, control line for the selectivity index; series mostly up to 57.5 µM
Method in brief: as §2

[14] = tested on: PA-1; assay: as above; conditions: Gynecologic cancer cell panel viability, ATPlite luminescence, 48 h; series mostly up to 57.5 µM
Method in brief: as §2

[15] = tested on: NIH3T3; assay: Cytotoxic Profiling of Annotated Libraries Using Quantitative High-Throughput Screening (AID 1296008); conditions: Five cell lines viability, CellTiter-Glo ATP luminescence, 48-72 h; max response: hits give low values; also: nearly all actives have a fitted effect of over 60% in size; also: potency is read from the fitted curve at half-maximal effect; as to max response: % is scaled to controls: 0 for no effect and ±100 for the full control effect
Method in brief: as §1

[16] = tested on: Tov-21-G; assay: Primary qHTS to identify gynecologic anti-cancer compounds using libraries of approved drugs and bioactive compounds (AID 1345084); conditions: Gynecologic cancer cell panel viability, ATPlite luminescence, 48 h; series mostly up to 57.5 µM; also: nearly all actives have a fitted effect of over 55% in size; also: potency is read from the fitted curve at half-maximal effect
Method in brief: as §2

[17] = tested on: Tov112D; assay: as above; conditions: Gynecologic cancer cell panel viability, ATPlite luminescence, 48 h; series mostly up to 57.5 µM
Method in brief: as §2

[18] = tested on: CASKI; assay: as above; conditions: Gynecologic cancer cell panel viability, ATPlite luminescence, 48 h; series mostly up to 57.5 µM
Method in brief: as §2

[19] = tested on: HeLa; assay: as above; conditions: Gynecologic cancer cell panel viability, ATPlite luminescence, 48 h; series mostly up to 57.5 µM
Method in brief: as §2

[20] = tested on: OV90; assay: as above; conditions: Gynecologic cancer cell panel viability, ATPlite luminescence, 48 h; series mostly up to 57.5 µM
Method in brief: as §2

C=C1[C@@H](C)C2[C@H](Cc3ccccc3)NC(=O)[C@@]23C(/C=C/C[C@H](C)C[C@@](C)(O)/C=C/[C@@H]3OC(C)=O)[C@@H]1O (stereo partly drawn)
inactive: Potency [4] | Potency [5] | outcome [6] | Potency [7] | Potency [11] | Potency [12] | Potency [13]
active: Potency [1] 2910 nM | Potency [2] 817 nM | Potency [3] 205 nM | Potency [8] 461 nM | Potency [9] 731 nM | Potency [10] 130 nM | Potency [14] 3980 nM

CC[C@H](C)[C@H](NC(=O)[C@H]1CCCCN1C)C(=O)N(COC(=O)CC(C)C)[C@H](C[C@@H](OC(C)=O)c1nc(C(=O)N[C@@H](Cc2ccc(O)cc2)C[C@H](C)C(=O)O)cs1)C(C)C
active: Potency [1] 1.9 nM | Potency [2] 1.1 nM | Potency [3] 0.3 nM | Potency [8] 4.7 nM | Potency [9] 0.4 nM | Potency [15] 1.2 nM | Potency [12] 8.3 nM | Potency [16] 5.2 nM | Potency [17] 4.1 nM
inactive: activity, negative = inhibition [4] -5.19% [at 1.09 µM] | activity change, negative = inhibition [5] -13.5% [at 1.09 µM] | activity change, negative = inhibition [6] -4.53% [at 1.03 µM] | activity, negative = inhibition [7] 2.85% [at 1.03 µM] | max response [10] -10.6%

CN(C)[C@@H]1C(=O)C(C(N)=O)=C(O)[C@@]2(O)C(=O)C3=C(O)c4c(O)ccc(Cl)c4[C@@](C)(O)C3C[C@@H]12 (stereo partly drawn)
inactive: Potency [1] | Potency [2] | Potency [3] | Potency [4] | Potency [5] | Potency [7] | max response [8] -6.15% | max response [9] 0.697% | outcome [15] | Potency [11] | Potency [18] | Potency [12] | Potency [19] | Potency [13] | Potency [20] | Potency [14] | Potency [16] | Potency [17]

CC(=O)O[C@H]1CC[C@@]2(CI)C(=CC[C@@H]3[C@@H]2CC[C@]2(C)C(=O)CC[C@@H]32)C1
inactive: Potency [1] | Potency [4] | Potency [5] | outcome [6] | Potency [7] | outcome [8] | max response [9] -18.2% | outcome [10] | max response [15] 0.959% | Potency [11] | Potency [18] | Potency [12] | Potency [19] | Potency [13] | Potency [20] | Potency [14] | Potency [16] | Potency [17]

CCc1nn(C)c(C(=O)NCc2ccc(Oc3ccc(C)cc3)cc2)c1Cl
active: Potency [1] 25900 nM | Potency [2] 817 nM | Potency [8] 6.5 nM | Potency [9] 7.3 nM | Potency [20] 631 nM
inactive: Potency [4] | Potency [5] | outcome [6] | Potency [7] | max response [10] 1.94% | Potency [12] | Potency [19] | Potency [16] | Potency [17]

C[C@]12CC[C@H](O)C[C@H]1CC[C@@H]1[C@@H]2[C@H](O)C[C@]2(C)[C@@H](c3ccc(=O)oc3)CC[C@]12O
active: Potency [1] 51.7 nM | Potency [2] 16.3 nM | Potency [3] 45.9 nM | Potency [8] 10.3 nM | Potency [9] 36.6 nM | Potency [10] 146 nM | Potency [18] 501 nM | Potency [12] 100 nM | Potency [19] 112 nM | Potency [20] 355 nM | Potency [14] 355 nM | Potency [16] 100 nM
inactive: Potency [4] | Potency [5] | outcome [6] | Potency [7]

CNc1ccc2oc(C[C@H]3O[C@@]4(CC[C@H]3C)O[C@H](C(C)C(=O)c3ccc[nH]3)[C@H](C)C[C@H]4C)nc2c1C(=O)O (stereo partly drawn)
inactive: Potency [5] | outcome [6] | Potency [7]
active: Potency [1] 2060 nM | Potency [2] 16300 nM | Potency [3] 14500 nM | Potency [8] 5800 nM | Potency [9] 1300 nM | Potency [10] 7310 nM | Potency [15] 3660 nM | Potency [11] 11200 nM | Potency [12] 10000 nM | Potency [13] 8910 nM | Potency [20] 12600 nM | Potency [14] 4470 nM | Potency [16] 11200 nM

CCC1C2CC3C4N(C)c5ccccc5C45CC(C2C5O)N3C1O (stereo not drawn)
inactive: Potency [1] | Potency [2] | Potency [3] | Potency [4] | Potency [5] | outcome [6] | Potency [7] | max response [8] -9.12% | outcome [9] | max response [15] 2.24% | Potency [11] | Potency [18] | Potency [12] | Potency [19] | Potency [13] | Potency [20] | Potency [14] | Potency [16] | Potency [17]

CC1=CC2/C=C(\C)CCCC(O)/C=C/C(=O)OC23C(=O)NC(CC(C)C)C3C1C (stereo not drawn)
inactive: Potency [1] | Potency [2] | Potency [3] | Potency [4] | Potency [5] | outcome [6] | Potency [7] | outcome [8] | max response [9] -0.114% | max response [10] -3.87% | max response [15] 1.49% | Potency [11] | Potency [12] | Potency [19] | Potency [13] | Potency [20] | Potency [14] | Potency [16] | Potency [17]
